A short description of this test: NCI Yeast Anticancer Drug Screen. Data for the rad18 strain (AID 177). Particulars: S. cerevisiae rad18 mutant growth inhibition, active compounds read high. Here is the method:
Growth inhibition of yeast strains with defined genetic alterations is measured as a screen for potential anti-cancer activity. Selected strains with alterations in DNA damage repair or cell cycle control were exposed to compounds and growth inhibition was measured relative to vehicle treated controls. The strain used in this assay is rad18

Drawing on PubChem BioAssay (NCI), this text covers growth inhibition for eight compounds.

About 79,000 compounds went through this panel and 15% of them were active in at least one assay; those are over-represented in the sample as a whole. Unmarked numbers belong to inactive results. Activity calls are given as the source filed them. Rule as the data show it: active = growth inhibition above about 70%; inactive = the rest.

In the case of `CO[C@H]1C[C@](C)(O)Cc2cc3c(c(O)c21)C(=O)c1c(O)cc2c(c1C3=O)O[C@@H]1O[C@@]2(C)[C@H](O)[C@@H](N(C)C)[C@@H]1O`, the growth inhibition runs as follows: (at 1.2 µM) -27%; (at 3.7 µM) -27%; (at 11.0 µM) -29%; (at 33.0 µM) -27%; (at 100.0 µM) -18%.

For the compound `CCN(CC)CCNc1ccc([N+](=O)[O-])c2nc3ccc(OC)cc3c(N)c12`, the growth inhibition reads like this: (at 1.2 µM) 1%; (at 3.7 µM) 4%; (at 11.0 µM) 7%; (at 33.0 µM) 23%; (at 100.0 µM) 86% (active).

In the case of `Cc1[nH]c2ccccc2c1C(c1ccc(N)cc1)c1c(C)[nH]c2ccccc12`, the growth inhibition (at 1.2 µM) was 4%; the growth inhibition (at 3.7 µM) is 4%; the growth inhibition (at 11.0 µM) is -1%; the growth inhibition (at 33.0 µM) was 0%; the growth inhibition (at 100.0 µM) was 47%.

`O=C1c2ccccc2-c2nc3ccccc3nc21`: the growth inhibition (at 1.2 µM) was -47%; the growth inhibition (at 3.7 µM) was -38%; the growth inhibition (at 11.0 µM) is -28%; the growth inhibition (at 33.0 µM) was 12%; the growth inhibition (at 100.0 µM) is 58%.

On to `COc1ccc(O)c(/C=N\Nc2ccccc2)c1`, for which the growth inhibition is -9% (at 1.2 µM); -8% (at 3.7 µM); -2% (at 11.0 µM); 14% (at 33.0 µM); 54% (at 100.0 µM).

In the case of `O=[N+]([O-])c1cc2no[n+]([O-])c2cc1N1CCCCC1`, the growth inhibition was 31% (at 1.2 µM); 73% (active) (at 3.7 µM); 97% (active) (at 11.0 µM); 97% (active) (at 33.0 µM); 96% (active) (at 100.0 µM).

Regarding `CCC(=O)OCCn1c2nc(=O)[nH]c(=O)c-2nc2cc(C)c(C)cc21`, the growth inhibition is, setting by setting: (at 1.2 µM) -3%; (at 3.7 µM) -1%; (at 11.0 µM) -1%; (at 33.0 µM) 7%; (at 100.0 µM) 11%.

`Nc1ccn(C2OC(CO)C3[O][Sn]([c]4ccccc4)([c]4ccccc4)[O]C32)c(=O)n1` (stereo not given): the growth inhibition is 3% (at 1.2 µM); 8% (at 3.7 µM); 27% (at 11.0 µM); 67% (at 33.0 µM); 88% (active) (at 100.0 µM).
